{"source": "PubChem BioAssay AID720697", "about": "(Broad Institute, 2013)", "note": "Potency and affinity values are given separately. Results filed as inconclusive are left out. Entries that show only a call come without a potency. Unmarked numbers belong to inactive results. Calls of active or inactive are those of the source.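 Rule for the calls: active = signal loss with fitted half-maximal concentration at or below twice the top valid tested dose in every test run; inconclusive = runs disagree, flat 30 to 70% signal loss, or poor fit; inactive = all runs flat, opposite direction, or potency beyond limit.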", "data": [{"assay": "HEK293T cytotoxicity, dose response, cytotoxicity control for miR-122 modulator project, cell-based, inhibitor set, cherry-pick, set 2 (AID 720697)", "settings": "HEK293T viability, CellTiter-Glo luminescence, 48 h; series mostly up to 26 µM", "values": [{"smiles": "CNC(=O)c1nc(C)n(-c2cc(Cl)cc(Cl)c2)n1", "activity change, negative = cytotoxicity": "4.99% [at 6 µM]"}, {"smiles": "C[C@H](NC(=O)C[C@H]1CC[C@@H]2[C@@H](COc3ccc(NS(=O)(=O)c4ccc(Cl)cc4)cc3C(=O)N2C)O1)c1ccccc1", "outcome": "inactive"}, {"smiles": "COc1ccc(CN2CCN(Cc3cccn3-c3ncccn3)CC2CCO)c(C)c1C", "note": "(centres undefined)", "outcome": "inactive"}, {"smiles": "CC(C)C#Cc1ccc2c(c1)O[C@H](CN(C)C(=O)c1ccncc1)[C@H](C)CN([C@H](C)CO)S2(=O)=O", "outcome": "inactive"}, {"smiles": "CC(C)CC#Cc1ccc2c(c1)O[C@H](CN(C)C(=O)c1cnccn1)[C@H](C)CN([C@@H](C)CO)S2(=O)=O", "outcome": "inactive"}, {"smiles": "O=C(Nc1nc(-c2cc3ccccc3o2)cs1)c1ccc(S(=O)(=O)N2CCCC2)cc1", "outcome": "inactive"}, {"smiles": "CCCNC(=O)C[C@@H]1CC[C@H]2[C@H](COc3ccc(NC(=O)c4ccc(C(F)(F)F)cc4)cc3C(=O)N2C)O1", "outcome": "inactive"}, {"smiles": "COc1cc(N)c(Cl)cc1NC(=O)c1ccccc1", "outcome": "inactive"}, {"smiles": "O=C(CN1CCN(c2nc(-c3ccccc3)cs2)CC1)Nc1ccc2c(c1)OCO2", "outcome": "inactive"}, {"smiles": "CN1C(=O)c2cc(NC(=O)c3ccc(C(F)(F)F)cc3)ccc2OC[C@H]2O[C@H](CC(=O)NCc3ccc4c(c3)OCO4)CC[C@@H]21", "outcome": "inactive"}, {"smiles": "C=CCc1ccccc1OCC(O)CN1CCN(CCN2C(=O)c3cccc4cccc(c34)C2=O)CC1", "note": "(centres undefined)", "outcome": "inactive"}, {"smiles": "CC(C)OCCCNC(=O)c1ccncc1", "outcome": "inactive"}, {"smiles": "COc1ccc2c(c1)C(C)=CC(C)(C)N2C(=O)CNCc1ccc2c(c1)OCO2", "outcome": "inactive"}, {"smiles": "COCC(=O)N(C[C@@H]1N[C@H](CO)[C@H]1c1ccc(C2=CCCC2)cc1)C(C)C", "outcome": "inactive"}, {"smiles": "CN(C)CCNC(=O)C1CC(=O)N(c2ccc(F)c(Cl)c2)C1", "note": "(centres undefined)", "outcome": "inactive"}, {"smiles": "C/C=C/c1ccc([C@@H]2[C@H](CO)N[C@H]2CN(CC(C)C)C(=O)c2ccccn2)cc1", "outcome": "inactive"}, {"smiles": "CCCNC(=O)C[C@@H]1CC[C@@H]2[C@@H](COc3ccc(NC(=O)Nc4ccccc4F)cc3C(=O)N2C)O1", "outcome": "inactive"}, {"smiles": "CNC(=O)C[C@H]1CC[C@H]2[C@@H](COc3ccc(NC(=O)C(C)C)cc3C(=O)N2C)O1", "outcome": "inactive"}, {"smiles": "COc1ccccc1-c1ccc2c(c1)O[C@@H](CN(C)S(=O)(=O)c1ccc(F)cc1)[C@@H](C)CN([C@@H](C)CO)S2(=O)=O", "outcome": "inactive"}, {"smiles": "CNC(=O)C[C@@H]1CC[C@H]2[C@@H](COc3ccc(NC(=O)c4cccc(OC)c4)cc3C(=O)N2C)O1", "outcome": "inactive"}, {"smiles": "CC(C)NC(=O)N1[C@H](CO)[C@@H](c2ccccc2)[C@@H]1CNC(=O)CN(C)C", "outcome": "inactive"}, {"smiles": "C/C=C/c1ccc([C@@H]2[C@@H](CO)N[C@@H]2CN(C(=O)C2CCCC2)C(C)C)cc1", "outcome": "inactive"}, {"smiles": "CCN(C[C@@H]1[C@@H](c2ccccc2)[C@H](CO)N1C(C)=O)C(=O)NC(C)C", "outcome": "inactive"}, {"smiles": "CC1(C)CC(=O)c2cnc(NC(=O)c3ccco3)nc2C1", "outcome": "inactive"}, {"smiles": "CN(C)CCCNC(=O)C[C@H]1CC[C@H]2[C@@H](COc3ccc(NC(=O)c4ccccc4F)cc3C(=O)N2C)O1", "outcome": "inactive"}, {"smiles": "CCCNC(=O)Nc1ccc2c(c1)OC[C@@H](C)N(CCC)C[C@H](C)[C@H](OC)CN(C)C2=O", "outcome": "inactive"}, {"smiles": "CCNC(=O)Nc1ccc2c(c1)C(=O)N(C)[C@H]1CC[C@H](CC(=O)NCCOC)O[C@@H]1CO2", "outcome": "inactive"}, {"smiles": "CO[C@H]1CN(C)C(=O)c2cc(NC(=O)c3cccc(Oc4ccccc4)c3)ccc2OC[C@@H](C)NC[C@H]1C", "outcome": "inactive"}, {"smiles": "CCCNC(=O)C[C@H]1CC[C@@H]2[C@H](COc3ccc(NC(=O)c4cccs4)cc3C(=O)N2C)O1", "outcome": "inactive"}, {"smiles": "CCC(=O)N1[C@H](CO)[C@@H](c2ccccc2)[C@H]1CN(C(C)C)S(C)(=O)=O", "outcome": "inactive"}, {"smiles": "COc1ccc(S(=O)(=O)Nc2ccc3c(c2)CC(=O)N([C@@H](C)CO)C[C@@H](C)[C@H](CN(C)Cc2ccc(-c4ccccc4)cc2)O3)cc1", "outcome": "inactive"}, {"smiles": "COc1cccc(CNC(=O)C[C@H]2CC[C@@H]3[C@H](COc4ccc(NC(C)=O)cc4C(=O)N3C)O2)c1", "outcome": "inactive"}, {"smiles": "COCCNC(=O)C[C@H]1CC[C@@H]2[C@@H](COc3ccc(NS(=O)(=O)c4ccc(Cl)cc4)cc3C(=O)N2C)O1", "outcome": "inactive"}, {"smiles": "Cc1cc(C)c2c(c1)/C(=C/C(=O)c1ccc(Br)s1)C(=O)N2", "outcome": "inactive"}, {"smiles": "CCC(=O)N1[C@@H](CO)[C@H](c2ccccc2)[C@@H]1CN(C(C)C)S(C)(=O)=O", "outcome": "inactive"}, {"smiles": "CO[C@@H]1CN(C)C(=O)c2ccc(NC(=O)Nc3ccc(C(F)(F)F)cc3)cc2OC[C@H](C)NC[C@H]1C", "outcome": "inactive"}, {"smiles": "CC(C)(C)c1cc(NCCCn2ccnc2)n2ncc(-c3ccc(Cl)cc3)c2n1", "outcome": "inactive"}, {"smiles": "COc1ccc(-c2c(C)nn3c(N)c(-c4ccccc4)cnc23)cc1OC", "outcome": "inactive"}, {"smiles": "OCc1ccc(-c2nn(Cc3ccccc3)c3ccccc23)o1", "outcome": "inactive"}]}]}
